Bioassay records deposited in PubChem BioAssay by National Center for Advancing Translational Sciences (NCATS).
A selection: hits, their analogues and other compounds. The true share with any hit is near 2.4%.
D2 antag: antagonists of human D2 dopamine receptor | P14416 | HEK293 TREx D2 cells, calcium flux, dopamine EC80 | inhibition, % at 10 µM | 340,000 tested, 2% active | AID 485344; in the data active = inhibition above about 30%; inactive = below that, where a call was filed
Target sequence (P14416 whole entry, looked up): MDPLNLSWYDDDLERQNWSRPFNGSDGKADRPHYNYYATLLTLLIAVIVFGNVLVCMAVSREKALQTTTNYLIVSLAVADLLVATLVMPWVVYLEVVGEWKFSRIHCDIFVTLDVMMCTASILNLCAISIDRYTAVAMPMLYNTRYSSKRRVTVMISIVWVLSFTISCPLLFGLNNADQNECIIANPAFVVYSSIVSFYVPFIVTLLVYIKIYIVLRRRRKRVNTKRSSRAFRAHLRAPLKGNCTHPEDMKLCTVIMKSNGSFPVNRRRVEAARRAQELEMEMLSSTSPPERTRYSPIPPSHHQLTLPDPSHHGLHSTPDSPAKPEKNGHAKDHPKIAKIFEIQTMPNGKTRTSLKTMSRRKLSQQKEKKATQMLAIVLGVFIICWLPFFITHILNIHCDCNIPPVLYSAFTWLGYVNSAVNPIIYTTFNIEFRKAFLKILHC
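Read-out: kinetic calcium fluorescence (1 cycle/s) in inducible HEK293 T-REx D2 cells after an EC80 dopamine addition that followed 180 s compound preincubation. Loss of the dopamine response indicates antagonism.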
D2 PAM-1: human D2 receptor positive allosteric modulation. P14416. DiscoveRx D2 beta-arrestin cells, luminescence, 90 min; 100% = 57 uM dopamine signal. potentiation, % (no concentration beside the values). 360,000 tested, 0.23% active; in the data active = potentiation above about 50%; inconclusive = mostly about 30% to 49%
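D2 cells co-treated with compound plus 50 nM dopamine (EC20) for 90 min at 37 deg C to detect potentiation. Beta-arrestin recruitment was read as enzyme-fragment luminescence after 1 h at ambient temperature. Full response was set by 57 uM dopamine.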
D2 ag-1: activates the human D2 dopamine receptor | P14416 | DiscoveRx PathHunter D2 beta-arrestin, luminescence, 90 min; 100% = 57 uM dopamine signal | activation, % (no concentration beside the values) | 360,000 tested, 0.084% active | AID 624465; in the data active = activation above about 40%; inconclusive = between about 15% and that limit
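Agonist mode: compounds alone added to overnight-plated D2 PathHunter cells for 90 min at 37 C, with 57 uM final dopamine (EC100) defining full response. Beta-arrestin recruitment detected by chemiluminescent reagent, read after 1 h at ambient temperature.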
D2 PAM-2: D2 dopamine receptor (human) potentiation; HEK293 T-REx D2, calcium flux, EC20 dopamine potentiation; potentiation, % at 10 µM; 340,000 tested, 0.34% active; AID 485347;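 active = potentiation over 3 SD above the plate norm, cut at about 30% in these data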
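Calcium flux readout, no-wash dye, 1 read/s. Inducible HEK293 Trex D2 line, overnight 30 C. Compound alone 180 s (agonist flags), then EC20 dopamine, another 180 s to score potentiation.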
D2 ag-2: activates the human D2 dopamine receptor. HEK293 T-REx D2 cells, calcium flux agonist mode. activation, % at 2 µM. 340,000 tested, 0.53% active;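 active = activation over 3 SD above normal in the single-dose calcium agonist read, cut at about 30% in these data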
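In this primary screen, compounds producing a positive calcium signal within 180 s of addition to tetracycline-induced, force-coupled HEK293 Trex D2 cells are flagged; cells are dye-loaded with a no-wash calcium kit beforehand.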
Each line names hits and unclear results; the compound was inactive in the other large screens.

CCCCNCC1CCCO1 (stereo unspecified)	D2 antag 70
CC(CC(F)(F)F)N1CCC(n2nccc2NC(=O)CCCc2ccccc2)CC1 (stereo unspecified)	none
CCNC(=O)c1ccc(NC(=O)CC2SC(N3CCCC3)=NC2=O)cc1 (stereo unspecified)	none
COc1cc(/C=C/CN2CCC(Oc3ccc(C(=O)N4CCCC4)cc3)CC2)ccc1O	none
COc1cc(C(=O)Nc2ccc(Cl)c([N+](=O)[O-])c2)cc(OC)c1OC	D2 antag 37
O=c1[nH]c(N/N=C/c2ccccc2Br)nnc1-c1ccccc1	none
O=C(Nc1cc(C2CC2)nn1-c1ccccc1)c1ccc(F)cc1	none (no result: D2 antag, D2 PAM-2, D2 ag-2)
COCC(=O)N1CCN(c2cccc(C(F)(F)F)c2)CC1	D2 antag 44
COc1cc(OC)c(-c2c3cc(O)c(=O)cc-3oc3cc(O)c(O)cc23)cc1OC	D2 ag-2 148
CCCn1cnc2c(oc3ccccc32)c1=O	none
O=C(COc1ccccc1-c1ccccc1)N/N=C/c1cccc2ccccc12	none
Cc1ccc(S(C)(=O)=O)cc1C(=O)Nc1ccc(S(=O)(=O)Nc2nccs2)cc1	none
O=C(COc1ccc(/C=N/NC(=O)c2ccncc2)cc1)Nc1ccc([N+](=O)[O-])cc1	D2 antag 42 (no result: D2 PAM-2)
O=c1[nH]cnc2nc(-c3ccccc3)c(-c3ccccc3)nc12	D2 PAM-2 45
NC(=O)c1ccc(C(=O)c2ccc([N+](=O)[O-])cc2)cc1	D2 PAM-1 62
CCCCn1c(/N=C/c2ccc(N(C)C)cc2)nc2ccccc21	D2 PAM-2 49.1
COc1ccc(OC)c(CN2CCN(Cc3cccc4ccccc34)CC2)c1	D2 antag 71.0
CCOC(=O)C1=C(CN2CCN(c3cc(C)ccc3C)CC2)NC(=O)NC1c1ccc(Cl)cc1 (stereo unspecified)	none (no result: D2 antag, D2 PAM-1, D2 ag-1)
CCCNC(=O)C1CCC(CNS(=O)(=O)c2ccc3c(c2)CC(C)N3C(C)=O)CC1 (stereo unspecified)	D2 antag 41
COc1cc(/C=C/C(=O)OCC(=O)Nc2ccc(C)cc2[N+](=O)[O-])ccc1O	none
O=C(c1cc(COc2ccc(F)cc2Cl)on1)N1CC[C@@H]2CCCC[C@H]2C1	none
O=S(=O)(Cc1ccc(Cl)cc1)c1ccccc1-c1nnc(-c2ccccc2)o1	D2 antag 55
CCC(C)NC(=O)CN1C(=O)COc2ccc(S(=O)(=O)N3CCOCC3)cc21 (stereo unspecified)	D2 antag 44
Cc1ccc(NC(=O)NC(=O)N(C(C)C)S(=O)(=O)c2ccc(C)cc2)cc1	D2 antag 44
CNC(=O)c1nn(-c2ccc(Cl)cc2)ccc1=O	D2 antag 33
N#Cc1ccccc1COC(=O)c1ccc2c(c1)OCCO2	D2 antag 31
O=C(Oc1ccc(Cl)cc1)N1CCCCC1	none
Oc1ccc(/C=N/N2CCOCC2)c(O)c1O	D2 PAM-1 54.2, D2 ag-1 inconclusive (no result: D2 antag, D2 ag-2)
CCN=C1S/C(=C\c2ccc(N3CCOCC3)cc2C)C(=O)N1CC	none
COc1ccc(-c2nc3ccc(Cl)cn3c2CC(C)(C)C)cc1OC	none (no result: D2 antag, D2 PAM-2, D2 ag-2)
CCOC(=O)C1CCCN(S(=O)(=O)c2cc3c4c(c2)CCN4C(=O)CC3)C1 (stereo unspecified)	D2 ag-1 inconclusive
CCCCNC(=S)NCc1ccc2[nH]c(C)cc2c1	D2 antag 30
Cc1nc2nc(SCC(=O)NCc3ccccc3)nn2c(C)c1Cc1ccccc1Cl	none (no result: D2 antag, D2 PAM-1, D2 ag-1)
COc1ccccc1C1CCN(c2cc(O)ccc2[N+](=O)[O-])CC1	D2 antag 34.4
O=C(OCc1nnc(-c2ccc([N+](=O)[O-])cc2)o1)C1CCN(C(=O)c2ccc(F)cc2)CC1	D2 antag 34.7
C=CCOC(=O)C1=C[C@H](c2ccc3c(c2)OCO3)C[C@H](OCCCCO)O1	none (no result: D2 antag, D2 PAM-2, D2 ag-2)
COc1ccc(CC(=O)OCC(=O)Nc2ccc3[nH]c(=O)[nH]c3c2)cc1	D2 PAM-1 inconclusive
